Shown is part of a subset that was picked to be rich in hits.
Tgondii IFNg – blocks Toxoplasma gondii growth in the presence of IFN-gamma | 3.8% of 69,000 active | AID 1259416 | Toxoplasma gondii growth in IFN-gamma-treated host cells; active compounds read low | activity change, negative = inhibition, % (test concentration not listed); in the data active = activity change below about -70%, passing the limit was not always enough;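 also: host cells are HeLa cells infected with Toxoplasma gondii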
Large screens that a line does not name were inactive; ! = repeats disagree.

CCCc1nc(-c2ccccn2)nc(OC(=O)N(C)C)c1Cc1c(F)cccc1Cl	Tgondii IFNg -98
CC(=O)OC1CC[C@@]2(C)C(CCC3C2CC[C@]2(C)C(C4=CC(=O)OC4)C(OC(C)=O)CC32O)C1 (some centres undefined)	Tgondii IFNg -80
Clc1ccc(COC(Cn2ccnc2)c2ccc(Cl)cc2Cl)c(Cl)c1 (centres undefined)	Tgondii IFNg -85!
O=C(c1cccc(F)c1)N1CC2CNC(C2)C1 (centres undefined)	none
CCCC1C(c2ccccc2)NC(c2ccccc2)CC1(O)c1ccc(F)cc1 (centres undefined)	Tgondii IFNg -97
c1ccc(NC[C@H]2CCC[C@@]3(CCNC3)O2)nc1	none
CC(C)N1CC2COCC2(COc2ccc(C#N)cn2)C1 (centres undefined)	none
COCC1(C(=O)NC2CN3CCC2CC3)CCC1 (centres undefined)	none
CCc1ccc(NC(=O)c2cc3cccnc3n(Cc3ccc(F)cc3)c2=O)cc1	none
O=C(O)c1ccc2c(c1)C1C=CCC1C(c1cccnc1)N2 (centres undefined)	none
COCCN1CCOCC2(C1)CN(c1cc(OC)ncn1)CCO2 (centres undefined)	none
CCN(CC)CCOC1CCC2(C)C(=CCC3C4CCC(=O)C4(C)CCC32)C1 (centres undefined)	none
OC1C2CCC1C(N1CCCCC1)CC2 (centres undefined)	none
Cc1cccc(CN2C[C@@H](C(=O)N3CCCCO3)[C@@H]3OCC[C@H]32)n1	none
C[C@]12CCC(=O)C=C1CC[C@@H]1[C@@H]2CC[C@]2(C)C(=O)CC[C@@H]12	none
CCC(=O)O[C@H]1CCC2C3CCC4=CC(=O)CC[C@]4(C)C3CC[C@@]21C (some centres undefined)	Tgondii IFNg -84
c1cnc2c(c1)CN(CC1CCOCC1)CCN2CC1CC1	none
CCCCCCC(=O)O[C@H]1CC[C@H]2[C@@H]3CCC4=CC(=O)CC[C@]4(C)[C@H]3CC[C@]12C	Tgondii IFNg -75
CN1C[C@H]2[C@H](C(=O)N(C)Cc3ccccn3)CCS(=O)(=O)[C@H]2C1	none
COc1cccc2c1C(=O)c1c(O)c3c(c(O)c1C2=O)C[C@@](O)(C(=O)CO)C[C@@H]3O[C@H]1C[C@H](N2CCO[C@H](OC)C2)[C@H](O)[C@H](C)O1	Tgondii IFNg -81
CC(C)=CCC[C@]1(C)C=Cc2c(O)c3c(c(CC=C(C)C)c2O1)O[C@]12C(=C[C@@H]4C[C@H]1C(C)(C)O[C@@]2(CC=C(C)C(=O)O)C4=O)C3=O	Tgondii IFNg -85
Cc1nc(N(C)C)nc2c1COCC21CCN(CC2CC2)C1 (centres undefined)	none
CC(=O)O[C@@]12CO[C@@H]1C[C@H](O)[C@@]1(C)C(=O)[C@H](O)C3=C(C)[C@@H](O)C[C@@](O)([C@@H](OC(=O)c4ccccc4)[C@H]21)C3(C)C	Tgondii IFNg -76!
COC1=CC=C2C3Cc4ccc(OC)c5c4C2(CCN3C)C1O5 (centres undefined)	none
CCN1CCC12CCN(C(=O)Cc1cccs1)C2 (centres undefined)	none
O=C(NCc1ccc2c(c1)OCO2)c1cc2cccnc2n(Cc2ccccc2F)c1=O	none
CC1CCN(CC(C)(C)CN2C3CCC2CC(O)(c2ccc(F)cc2)C3)CC1 (centres undefined)	none
CC(=O)NC1CCSC1=O (centres undefined)	Tgondii IFNg -78!
CN1CCN2CCN(c3ncccc3Cl)CC2C1=O (centres undefined)	none
C[C@@H]1CN(C(=O)c2cn(Cc3ccccn3)cc(C(=O)NC3CCCCCCC3)c2=O)C[C@H](C)O1	none
O=C(O)CN1CCC2C1CC(=O)N2c1ccsc1 (centres undefined)	none
COc1cc(C)c(CN2C3CCC2c2cnc(C)nc2C3)cc1C (centres undefined)	none
O=C(NCc1ccc2c(c1)OCO2)c1cc2cccnc2n(Cc2ccc(Cl)cc2)c1=O	none
CC(C)CCCC1(C)C=Cc2c(O)c3c(c(CCC(C)C)c2O1)OC12C(CC4CC1C(C)(C)OC2(CCC(C)C(=O)O)C4O)C3=O (centres undefined)	none
CC(C)(C)NC(=O)c1cc2cccnc2n(Cc2ccccc2)c1=O	none
Cn1cc(CN2C[C@H]3CNC[C@H]3C2)cn1	none
COCCN1CCN(S(=O)(=O)C2CC2)Cc2ccc(C)nc21	none
Cc1ccccc1CN1CC2CCCN2C[C@H]1C (some centres undefined)	none
O=C(NCc1ccco1)c1cc2cccnc2n(Cc2ccccc2F)c1=O	none
Cc1ccc(C(C)n2ccnc2-c2coc(C)n2)cn1 (centres undefined)	none
COc1cccc(CNC(=O)c2cc3cccnc3n(Cc3ccccc3)c2=O)c1	none
CC(C)n1[nH]c(=O)c2c1NC(=O)CSC2c1ccccc1 (centres undefined)	none
Cc1ccccc1NC(=O)c1cc2cccnc2n(Cc2ccc(F)cc2)c1=O	none
CN1[C@H]2CC[C@@H]1CN(C(=O)c1cc(=O)[nH]c(=O)[nH]1)CC2	none
COc1cc(N2CCC3(CC2)COCCN3C)ncn1	none
O=C(CN1C(=O)c2ccccc2C1=O)Nc1ccc(Cl)cc1C(=O)c1ccccc1	none
Cc1cccc(CN2C(=O)C[C@H]3[C@H]2CCN3Cc2ccc(C)s2)n1	none
